The source made the active and inactive calls. The calls were made as follows: active = hit-call score of the fitted dose curve at least 0.9, where 1 is the maximum; inactive = score below 0.9.
Assays:
[1] = read-out: Plasminogen activator inhibitor-1 (PAI1), SERPINE1 (gene 5054); test: BSK_hDFCGF_PAI1: BioMAP Diversity Plus: hDFCGF Assay for Plasminogen activator inhibitor-1 (PAI1) Biomarker Activity (AID 2283066); details: primary human foreskin fibroblasts; actives raise or lower the signal
How it was run: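 Human foreskin fibroblasts in the hDFCGF system were dosed with compound for 24 h; PAI-1 was quantified by ELISA. Bidirectional curve fitting used DMSO as negative control and baseline.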

[2] = read-out: Intercellular Adhesion Molecule 1 (ICAM1), ICAM1 (gene 3383); test: BSK_KF3CT_ICAM1: BioMAP Diversity Plus: KF3CT Assay for Intercellular Adhesion Molecule 1 (ICAM1) Biomarker Activity (AID 2283067); details: primary human keratinocytes with fibroblasts; actives raise or lower the signal
How it was run: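 Cell-surface ICAM-1 was measured by ELISA 24 h after dosing primary human skin keratinocytes co-cultured with fibroblasts. Parallel SRB staining tracked overt cytotoxicity. Gain or loss of signal was fitted relative to DMSO.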

[3] = read-out: Interferon-gamma inducible Protein 10 (IP10), CXCL10 (gene 3627); test: BSK_KF3CT_IP10: BioMAP Diversity Plus: KF3CT Assay for Interferon-gamma inducible Protein 10 (IP10) Biomarker Activity (AID 2283068); details: primary human keratinocytes with fibroblasts; actives raise or lower the signal
How it was run: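 KF3CT co-culture (keratinocytes + foreskin fibroblasts), 24 h compound, IP-10 by ELISA; bidirectional fit vs DMSO baseline.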

[4] = BSK_KF3CT_SRB: Viability Assessment in the BioMAP Diversity Plus: KF3CT Assay (AID 2283069); details: primary human keratinocytes with fibroblasts;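 also: total protein by sulforhodamine B staining as a cytotoxicity measure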
How it was run: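 Human keratinocyte and foreskin fibroblast co-culture exposed to chemical for 24 h. Total protein measured in parallel cultures by 0.1% sulforhodamine B staining after 10% TCA fixation, read at 560 nm; bidirectional fit relative to DMSO.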

[5] = read-out: Interleukin-1 alpha (IL1a), IL1A (gene 3552); test: BSK_KF3CT_IL1a: BioMAP Diversity Plus: KF3CT Assay for Interleukin-1 alpha (IL1a) Biomarker Activity (AID 2283070); details: primary human keratinocytes with fibroblasts; actives raise or lower the signal
How it was run: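 Primary human keratinocyte plus foreskin fibroblast co-culture, dosed and measured at 24 h in 96-well plates. IL-1a level quantified by ELISA; bidirectional fit relative to DMSO.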

[6] = read-out: TIMP metallopeptidase inhibitor 2 (TIMP2), TIMP2 (gene 7077); test: BSK_KF3CT_TIMP2: BioMAP Diversity Plus: KF3CT Assay for TIMP metallopeptidase inhibitor 2 (TIMP2) Biomarker Activity (AID 2283071); details: primary human keratinocytes with fibroblasts; actives raise or lower the signal
How it was run: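 Human primary keratinocyte/foreskin fibroblast co-culture dosed with chemical and sampled at 24 h. TIMP-2 levels quantified by ELISA; bidirectional fitting against DMSO negative control as baseline.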

[7] = read-out: Transforming growth factor beta 1 (TGFb1), TGFB1 (gene 7040); test: BSK_KF3CT_TGFb1: BioMAP Diversity Plus: KF3CT Assay for Transforming growth factor beta 1 (TGFb1) Biomarker Activity (AID 2283072); details: primary human keratinocytes with fibroblasts; actives raise or lower the signal
How it was run: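 Human keratinocyte plus foreskin fibroblast primary co-culture, dosed with chemical for 24 h. TGF-b1 quantified by ELISA. Activity fitted bidirectionally against DMSO negative control as baseline.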

[8] = read-out: C-C motif chemokine 2 (Homo sapiens) (UniProt P13500); test: BSK_KF3CT_MCP1: BioMAP Diversity Plus: KF3CT Assay for Monocyte Chemoattractant Protein 1 (MCP1/CCL2) Biomarker Activity (AID 2283073); details: primary human keratinocytes with fibroblasts; actives raise or lower the signal
How it was run: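 ELISA read-out of MCP-1, 24 h post-dose, in primary human skin keratinocytes co-cultured with fibroblasts. Parallel SRB staining monitors cytotoxicity; changes fitted both directions relative to DMSO.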

[9] = read-out: Matrix Metallopeptidase 9 (MMP9), MMP9 (gene 4318); test: BSK_KF3CT_MMP9: BioMAP Diversity Plus: KF3CT Assay for Matrix Metallopeptidase 9 (MMP9) Biomarker Activity (AID 2283074); details: primary human keratinocytes with fibroblasts; actives raise or lower the signal;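 as to AC50: MMP9 protein level quantified by ELISA in the co-culture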
How it was run: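 Human keratinocyte and foreskin fibroblast co-culture exposed to chemicals for 24 h; MMP9 biomarker measured by ELISA, bidirectional fitting relative to DMSO; cytotoxicity tracked by SRB total protein staining in parallel cultures.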

[10] = read-out: urokinase plasminogen activator (uPA), PLAU (gene 5328); test: BSK_KF3CT_uPA: BioMAP Diversity Plus: KF3CT Assay for urokinase plasminogen activator (uPA) Biomarker Activity (AID 2283075); details: primary human keratinocytes with fibroblasts; actives raise or lower the signal
How it was run: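 Primary human keratinocyte/foreskin fibroblast co-culture exposed to chemical; uPA measured by ELISA at 24 h. Bidirectional fit versus DMSO, with parallel SRB total-protein staining for cytotoxicity.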

CD40, CD40 (gene 958) = test: BSK_LPS_CD40: BioMAP Diversity Plus: LPS Assay for CD40 Biomarker Activity (AID 2283076); details: primary human HUVEC with PBMC; actives raise or lower the signal
How it was run: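 In the LPS system of human endothelial cells with peripheral blood mononuclear cells, CD40 levels were read by ELISA 24 h post-treatment. Signal changes in either direction were fitted against the DMSO baseline, with parallel SRB protein staining.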

[11] = read-out: E-selectin (Homo sapiens) (UniProt P16581); test: BSK_LPS_Eselectin: BioMAP Diversity Plus: LPS Assay for Eselectin Biomarker Activity (AID 2283077); details: primary human HUVEC with PBMC; actives raise or lower the signal
How it was run: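 E-selectin ELISA on LPS-stimulated endothelial cell/PBMC co-cultures, read 24 h post-treatment; gains and losses fitted against DMSO. Parallel SRB staining (0.1% SRB after 10% TCA fixation, 560 nm) flags overt cytotoxicity.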

[12] = read-out: Interleukin-8 (IL8), CXCL8 (gene 3576); test: BSK_LPS_IL8: BioMAP Diversity Plus: LPS Assay for Interleukin-8 (IL8) Biomarker Activity (AID 2283078); details: primary human HUVEC with PBMC; actives raise or lower the signal
How it was run: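 ELISA read-out of IL-8 after 24 h chemical treatment of LPS-activated endothelial/PBMC human primary co-cultures. Changes either up or down relative to DMSO; overt cytotoxicity checked by sulforhodamine B staining in parallel wells.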

[13] = BSK_LPS_SRB: Viability Assessment in the BioMAP Diversity Plus: LPS Assay (AID 2283079); details: primary human HUVEC with PBMC;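 also: total protein by sulforhodamine B absorbance as a cytotoxicity measure; measured one day after compound addition; fitted in both directions against DMSO so loss or gain of signal counts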
How it was run: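 SRB viability endpoint: cells fixed with 10% TCA, stained with 0.1% SRB, read at 560 nm, 24 h post-dose. HUVEC/PBMC co-culture; signal change in either direction scored relative to DMSO.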

[14] = read-out: Interleukin-1 alpha (IL1a), IL1A (gene 3552); test: BSK_LPS_IL1a: BioMAP Diversity Plus: LPS Assay for Interleukin-1 alpha (IL1a) Biomarker Activity (AID 2283080); details: primary human HUVEC with PBMC; actives raise or lower the signal
How it was run: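 Readout is IL-1a level by ELISA, 24 h post-dose, fitted as gain or loss relative to DMSO. System: LPS-activated human primary co-culture of vascular endothelium and peripheral blood mononuclear cells, with parallel SRB total-protein cytotoxicity.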

[15] = read-out: Monocyte Chemoattractant Protein-1 (MCP1), CCL2 (gene 6347); test: BSK_LPS_MCP1: BioMAP Diversity Plus: LPS Assay for Monocyte Chemoattractant Protein-1 (MCP1) Biomarker Activity (AID 2283081); details: primary human HUVEC with PBMC; actives raise or lower the signal;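 as to AC50: secreted MCP-1 protein quantified by ELISA in culture supernatant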
How it was run: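 Secreted MCP-1 read by ELISA at 24 h post-dosing in an LPS-activated co-culture of endothelial cells with peripheral blood mononuclear cells. Fits run in both directions, DMSO as baseline; parallel SRB staining tracks overt cytotoxicity.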

[16] = BSK_LPS_PGE2: BioMAP Diversity Plus: LPS Assay for Prostaglandin E2 (PGE2) Biomarker Activity (AID 2283082); details: primary human HUVEC with PBMC; actives raise or lower the signal;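 as to AC50: secreted prostaglandin E2 measured by ELISA in LPS-stimulated co-culture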
How it was run: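 HUVEC plus PBMC co-culture stimulated with LPS; secreted PGE2 quantified by ELISA 24 h after chemical dosing. Activity fitted bidirectionally against DMSO as negative control and baseline; parallel SRB total-protein staining served as cytotoxicity check.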

[17] = read-out: Macrophage colony-stimulating factor (MCSF), CSF1 (gene 1435); test: BSK_LPS_MCSF: BioMAP Diversity Plus: LPS Assay for Macrophage colony-stimulating factor (MCSF) Biomarker Activity (AID 2283083); details: primary human HUVEC with PBMC; actives raise or lower the signal
How it was run: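 Bidirectional fitting against DMSO was applied to M-CSF levels read by ELISA at 24 h post-dose. The system pairs human umbilical vein endothelium with peripheral blood mononuclear cells; parallel SRB staining tracked cytotoxicity.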

[18] = read-out: Tissue Factor, F3 (gene 2152); test: BSK_LPS_TissueFactor: BioMAP Diversity Plus: LPS Assay for Tissue Factor Biomarker Activity (AID 2283084); details: primary human HUVEC with PBMC; actives raise or lower the signal
How it was run: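 Compound was added to an endothelial cell/PBMC co-culture, and after 24 h tissue factor (CD142) was read by ELISA. Gain or loss of signal was fitted against a DMSO baseline, and parallel SRB staining (560 nm) tracked overt cytotoxicity.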

[19] = read-out: Tumor necrosis factor (Homo sapiens) (UniProt P01375); test: BSK_LPS_TNFa: BioMAP Diversity Plus: LPS Assay for Tumour Necrosis Factor alpha (TNFa) Biomarker Activity (AID 2283085); details: primary human HUVEC with PBMC; actives raise or lower the signal;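 as to AC50: TNFa protein level quantified by ELISA in the co-culture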
How it was run: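 Human umbilical vein endothelial cells co-cultured with PBMC were exposed to test chemical and TNFa measured by ELISA 24 h after dosing. Bidirectional curve fitting was done relative to DMSO as negative control and baseline.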

Tumor necrosis factor (Homo sapiens), sequence (P01375 whole entry, looked up): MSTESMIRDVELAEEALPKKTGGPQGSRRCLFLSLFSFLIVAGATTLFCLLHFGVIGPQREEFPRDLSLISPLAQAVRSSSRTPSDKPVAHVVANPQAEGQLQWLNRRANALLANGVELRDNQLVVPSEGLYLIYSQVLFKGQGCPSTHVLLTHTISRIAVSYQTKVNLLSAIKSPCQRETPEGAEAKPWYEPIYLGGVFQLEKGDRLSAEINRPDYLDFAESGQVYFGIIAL
E-selectin (Homo sapiens), sequence (P16581 whole entry, looked up): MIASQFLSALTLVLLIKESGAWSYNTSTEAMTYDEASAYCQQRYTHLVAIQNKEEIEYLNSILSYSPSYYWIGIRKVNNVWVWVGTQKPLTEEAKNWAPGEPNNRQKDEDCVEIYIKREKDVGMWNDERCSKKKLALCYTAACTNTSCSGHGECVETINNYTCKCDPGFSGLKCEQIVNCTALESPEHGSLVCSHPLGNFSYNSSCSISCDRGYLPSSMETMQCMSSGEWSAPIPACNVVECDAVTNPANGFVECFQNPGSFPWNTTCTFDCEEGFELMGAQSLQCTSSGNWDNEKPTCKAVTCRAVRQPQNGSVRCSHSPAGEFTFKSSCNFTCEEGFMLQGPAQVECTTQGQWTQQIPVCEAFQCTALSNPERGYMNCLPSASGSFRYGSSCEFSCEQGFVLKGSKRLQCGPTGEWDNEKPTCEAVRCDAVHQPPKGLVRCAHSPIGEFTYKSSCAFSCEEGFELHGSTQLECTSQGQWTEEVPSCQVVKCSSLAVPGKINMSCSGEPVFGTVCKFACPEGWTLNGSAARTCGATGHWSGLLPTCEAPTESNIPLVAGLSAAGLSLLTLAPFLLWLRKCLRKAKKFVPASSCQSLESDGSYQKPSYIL

OCCCl
outcome [1]: inactive | outcome [2]: inactive | outcome [3]: inactive | outcome [4]: inactive | outcome [5]: inactive | outcome [6]: inactive | outcome [7]: inactive | outcome [8]: inactive | outcome [9]: inactive | outcome [10]: inactive | outcome (CD40, CD40 (gene 958)): inactive | outcome [11]: inactive | outcome [12]: inactive | outcome [13]: inactive | outcome [14]: inactive | outcome [15]: inactive | outcome [16]: inactive | outcome [17]: inactive | outcome [18]: inactive | outcome [19]: inactive

O=C(Nc1ccccc1)c1ccccc1I
outcome [1]: inactive | outcome [2]: inactive | outcome [4]: inactive | outcome [5]: inactive | outcome [6]: inactive | outcome [7]: inactive | outcome [8]: inactive | outcome [9]: inactive | outcome [10]: inactive | outcome (CD40, CD40 (gene 958)): inactive | outcome [11]: inactive | outcome [12]: inactive | outcome [13]: inactive | outcome [14]: inactive | outcome [15]: inactive | outcome [16]: inactive | outcome [17]: inactive | outcome [18]: inactive

O=[N+]([O-])C(Br)(CO)CO
AC50 [1]: 26.8 µM (active) | AC50 [2]: 35.8 µM (active) | AC50 [3]: 34.9 µM (active) | AC50 [4]: 33.2 µM (active) | AC50 [5]: 32.5 µM (active) | AC50 [6]: 28.5 µM (active) | AC50 [7]: 32 µM (active) | AC50 [9]: 34.4 µM (active) | AC50 [10]: 36.8 µM (active) | AC50 (CD40, CD40 (gene 958)): 29 µM (active) | AC50 [11]: 32.8 µM (active) | AC50 [12]: 34.2 µM (active) | AC50 [13]: 29.6 µM (active) | AC50 [14]: 34 µM (active) | AC50 [15]: 25.9 µM (active) | outcome [16]: inactive | AC50 [17]: 28.9 µM (active) | AC50 [18]: 28.4 µM (active) | AC50 [19]: 31.7 µM (active)

CCCCOC(=O)c1ccccc1C(=O)OCc1ccccc1
outcome [1]: inactive | outcome [2]: inactive | outcome [4]: inactive | outcome [5]: inactive | outcome [6]: inactive | outcome [7]: inactive | outcome [8]: inactive | outcome [9]: inactive | outcome [10]: inactive | outcome (CD40, CD40 (gene 958)): inactive | outcome [11]: inactive | outcome [12]: inactive | outcome [13]: inactive | outcome [14]: inactive | outcome [15]: inactive | AC50 [16]: 8.72 µM (active) | outcome [17]: inactive | outcome [18]: inactive

Oc1ccc2ccc3cccc4ccc1c2c34
AC50 [1]: 22.5 µM (active) | outcome [2]: inactive | outcome [4]: inactive | AC50 [5]: 20 µM (active) | AC50 [6]: 31.3 µM (active) | AC50 [7]: 31.7 µM (active) | outcome [8]: inactive | AC50 [9]: 15.3 µM (active) | outcome [10]: inactive | AC50 (CD40, CD40 (gene 958)): 20 µM (active) | AC50 [11]: 31.4 µM (active) | AC50 [12]: 30.5 µM (active) | AC50 [13]: 32 µM (active) | AC50 [14]: 29.2 µM (active) | AC50 [15]: 29.7 µM (active) | AC50 [16]: 4.03 µM (active) | AC50 [17]: 30.4 µM (active) | AC50 [18]: 34.4 µM (active) | AC50 [19]: 33 µM (active)

CC(C)(C)OOC(C)(C)CCC(C)(C)OOC(C)(C)C
outcome [1]: inactive | outcome [2]: inactive | outcome [4]: inactive | outcome [5]: inactive | outcome [6]: inactive | outcome [7]: inactive | outcome [8]: inactive | outcome [9]: inactive | outcome [10]: inactive | outcome (CD40, CD40 (gene 958)): inactive | outcome [11]: inactive | outcome [12]: inactive | outcome [13]: inactive | outcome [14]: inactive | outcome [15]: inactive | outcome [16]: inactive | outcome [17]: inactive | outcome [18]: inactive | outcome [19]: inactive

Source: PubChem BioAssay (EPA / NIEHS)
